Where a name gives a salt, the structure may show the parent alone. Read-outs that look alike come from different tables or passages of the source. Screen size: about 3,300 compounds; about 95 (3%) showed an effect of 50% or more. The list comes from a sample in which strong results are over-represented; it also holds similar structures and randomly drawn compounds.

For this test, the system named is HCoV-229E. On the set-up: species or system Huh-7; HTS, protection from HCoV-229E induced cell death, luminescent cell viability (CellCounting-Lite 2.0), inhibition rate. To be noted: 24 h post infection, 1 h compound pre-incubation, 10 µM, inhibitor.

Regarding `COc1ccc2cc3[n+](cc2c1OC)CCc1cc2c(cc1-3)OCO2` [Berberine (chloride hydrate)], under “229E Inhibition rate, 24 h”, the “229E Inhibition rate” value was found to be 34%. Take `C=C1C(=O)O[C@@H]2/C=C(\C)[C@@H](OC(C)=O)C/C=C(\COC(C)=O)C[C@@H](OC(=O)/C(C)=C/CO)[C@@H]12` [Eupalinolide A]: where the note is “229E Inhibition rate, 24 h”, the “229E Inhibition rate” value worked out at 35.1%.

`CC1=CC(=O)[C@@H]2C[C@H]1C2(C)C` [Verbenone]: the “229E Inhibition rate” value was found to be 0%. Same read-out and setting: with `COc1cc(CNC(=O)CCCCCCCC(C)C)ccc1O` [Homodihydrocapsaicin I] the figure was 33%; with `C[C@H](O)C(=O)O` [L-Lactic acid], 58.1%; with `Cc1cc(O)cc2c1O[C@](C)(CCC[C@H](C)CCC[C@H](C)CCCC(C)C)CC2` [Delta-Tocopherol], 8.2%. Still for that read-out and setting: with `CCCCCCCCCCCCCCCCC(=O)OC` [Methyl heptadecanoate] the figure was 20.9%; with `COc1ccc(CC(=O)O)cc1` [2-(4-Methoxyphenyl)acetic acid], 0%; with `COc1ccc2c3c1O[C@H]1C[C@@H](O)CC[C@]31CCN(C)C2` [Lycoramine], 33.8%. On the same count and under the same terms, with `C[C@@H](O)C(=O)O` [D-(-)-Lactic acid (sodium)] the figure was 8.1%; with `CCCCCC1C(=O)CCC1CC(=O)OC` (stereo not drawn) [Methyl dihydrojasmonate], 54.7%; with `CCOC(=O)/C=C/c1ccccc1` [Ethyl cinnamate], 4%. For `COc1cc(/C=C/C(=O)NCC(O)c2ccc(O)cc2)ccc1O` (stereo not drawn) [N-Feruloyloctopamine], the “229E Inhibition rate” value stood at 7.9%.

`CC(C)C(O)C(=O)O` (stereo not drawn) [2-Hydroxy-3-methylbutanoic acid]: the “229E Inhibition rate” value was found to be 20.4%. On the same count and under the same terms, for `C=C1[C@@H](O)[C@]2(O)OC[C@]34[C@H]2[C@@]2(C)[C@H](O)C(=O)C=C(C)[C@@H]2C[C@H]3OC(=O)[C@H](O)[C@@]14O` [Eurycomanone] the value was 53.4%. The same measure, in the same setting: for `CC(=O)OC/C1=C/C[C@H]2[C@@H](/C=C(\C)C(=O)[C@@]3(OC(C)=O)C[C@H](C)[C@H](OC(=O)c4ccccc4)[C@@H]3[C@H]1OC(C)=O)C2(C)C` [Euphorbia factor L7b] the value was 41.1%; for `CC1(C)Oc2cc3oc(-c4cc(O)cc(O[C@@H]5OC[C@@H](O)[C@H](O)[C@H]5O)c4)cc3cc2CC1O` (stereo partly drawn) [Mulberroside C], 0%; for `O=C(/C=C/c1ccc(O)c(O)c1/C=C/c1ccc(O)c(O)c1)O[C@H](Cc1ccc(O)c(O)c1)C(=O)O` [Salvianolic acid A], 17.8%.

Take `CC(=O)OC/C1=C\[C@H]2[C@@H](OC(=O)/C=C/c3ccccc3)[C@@H](C)C[C@]2(OC(C)=O)C(=O)/C(C)=C/[C@@H]2[C@H](CC1)C2(C)C` [Euphorbia factor L7a]: the “229E Inhibition rate” value was found to be 90.9%. Same read-out and setting: for `CC/C=C/CC1C(=O)CCC1CC(=O)OC` (stereo not drawn) [Methyl 2-(3-oxo-2-(pent-2-en-1-yl)cyclopentyl)acetate] the value was 22%; for `CC(C)(O)[C@@H]1CC[C@](C)([C@H]2[C@@H](O)C[C@@]3(C)[C@@H]4C[C@H](O)[C@H]5C(C)(C)[C@@H](O[C@@H]6OC[C@@H](O)[C@H](O)[C@H]6O[C@@H]6O[C@H](CO)[C@@H](O)[C@H](O)[C@H]6O)CC[C@@]56C[C@@]46CC[C@]23C)O1` [Astragaloside III], 10.8%; for `CC[C@@]1([C@H]2O[C@H]([C@H]3O[C@@](O)(CO)[C@H](C)C[C@@H]3C)C[C@H]2C)CC[C@H]([C@@]2(C)CC[C@]3(C[C@H](O)[C@@H](C)[C@@H]([C@H](C)[C@H](OC)[C@@H](C)C(=O)O)O3)O2)O1` [Monensin sodium salt], 24.5%. Regarding `CO[C@H]([C@H](C)[C@H]1O[C@@]2(CC[C@@](C)([C@H]3CC[C@@](C)([C@@H]4O[C@@H]([C@H]5O[C@@](O)(CO)[C@H](C)C[C@@H]5C)C[C@@H]4C)O3)O2)C[C@H](O)[C@H]1C)[C@H](C)C(=O)O` [Monensin B], the “229E Inhibition rate” value is on record as 55.3%. Turning to `CO[C@@H]1[C@@H](OC)[C@H](C)[C@@](O)(CC(=O)O)O[C@H]1[C@H](C)[C@H]1O[C@@]2(CC[C@@](C)([C@H]3CC[C@@](C)([C@@H]4O[C@@H]([C@H]5O[C@](C)(O)[C@H](C)C[C@@H]5C)C[C@@H]4O[C@@H]4C[C@H](OC)[C@@H](OC)[C@H](C)O4)O3)O2)C[C@H](O)[C@H]1C` [Maduramicin (ammonium)], the “229E Inhibition rate” value was determined as 3.4%. As for `COc1ccc(/C=C/c2cc(OC)cc(=O)o2)cc1` [Yangonin], the “229E Inhibition rate” value came to 44%.

`C[C@]12CC[C@@H]3c4ccc(O)cc4CC[C@H]3[C@@H]1CC[C@H]2O` [Alpha-Estradiol]: the “229E Inhibition rate” value was 18.2%. Still for that read-out and setting: with `O=C(/C=C/c1ccc(O)c(O)c1)O[C@@H]1CC(C(=O)O)=C[C@@H](O)[C@H]1O` [5-O-Caffeoylshikimic acid] the figure was 12%.

These data come from paper PMC12431657, “Discovery and mechanistic insights of dibenzoylmethane as a broad spectrum inhibitor of coronavirus” (PLOS Pathogens, 2025).
